From the supplement of paper PMC11732987, “Enantioselective OTUD7B fragment discovery through chemoproteomics screening and high-throughput optimisation” (Communications Chemistry, 2025)

What was measured:
Experiment in all cases: log2 ratio of Biotin-Ahx-Ub-VS probe labelling (fragment/DMSO); higher = less target engagement (more negative = stronger competition), active = hit call of the paper (q ≤ 0.05, log2 ratio ≤ -1)
Settings in all cases: compound concentration: 200 uM; treatment time: 3 h
OTUD6B = molecular target: T1, OTUD6B (UniProt Q8N6M0)
T1 sequence (whole entry): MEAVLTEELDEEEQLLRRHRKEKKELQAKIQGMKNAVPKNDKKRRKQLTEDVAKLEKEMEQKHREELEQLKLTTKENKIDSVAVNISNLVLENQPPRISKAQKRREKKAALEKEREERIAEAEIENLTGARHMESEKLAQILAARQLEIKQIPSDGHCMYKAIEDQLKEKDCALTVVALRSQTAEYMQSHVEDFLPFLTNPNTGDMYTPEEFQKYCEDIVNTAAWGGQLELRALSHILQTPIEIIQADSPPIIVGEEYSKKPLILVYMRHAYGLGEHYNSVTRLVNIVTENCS
How it was run: (§1)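 HEK293T lysate (495 µg per sample, in Tris/CHAPS/IGEPAL buffer with protease inhibitors) was exposed in triplicate for 3 h to fragment at 200 µM or to vehicle, then to Biotin-Ahx-Ub-VS at 0.5 µM final for 1 h. Labelled DUBs were enriched on NeutrAvidin, digested with LysC and trypsin, and analysed by diaPASEF LC-MS/MS. Spectronaut label-free quantities were normalised to the global median, and values are average log2 ratios of fragment over vehicle from an unpaired t-test. Only proteins with ≥2 unique peptides were used.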

OTUD7B = molecular target: T2, OTUD7B (UniProt Q6GQQ9)
T2 sequence (whole entry): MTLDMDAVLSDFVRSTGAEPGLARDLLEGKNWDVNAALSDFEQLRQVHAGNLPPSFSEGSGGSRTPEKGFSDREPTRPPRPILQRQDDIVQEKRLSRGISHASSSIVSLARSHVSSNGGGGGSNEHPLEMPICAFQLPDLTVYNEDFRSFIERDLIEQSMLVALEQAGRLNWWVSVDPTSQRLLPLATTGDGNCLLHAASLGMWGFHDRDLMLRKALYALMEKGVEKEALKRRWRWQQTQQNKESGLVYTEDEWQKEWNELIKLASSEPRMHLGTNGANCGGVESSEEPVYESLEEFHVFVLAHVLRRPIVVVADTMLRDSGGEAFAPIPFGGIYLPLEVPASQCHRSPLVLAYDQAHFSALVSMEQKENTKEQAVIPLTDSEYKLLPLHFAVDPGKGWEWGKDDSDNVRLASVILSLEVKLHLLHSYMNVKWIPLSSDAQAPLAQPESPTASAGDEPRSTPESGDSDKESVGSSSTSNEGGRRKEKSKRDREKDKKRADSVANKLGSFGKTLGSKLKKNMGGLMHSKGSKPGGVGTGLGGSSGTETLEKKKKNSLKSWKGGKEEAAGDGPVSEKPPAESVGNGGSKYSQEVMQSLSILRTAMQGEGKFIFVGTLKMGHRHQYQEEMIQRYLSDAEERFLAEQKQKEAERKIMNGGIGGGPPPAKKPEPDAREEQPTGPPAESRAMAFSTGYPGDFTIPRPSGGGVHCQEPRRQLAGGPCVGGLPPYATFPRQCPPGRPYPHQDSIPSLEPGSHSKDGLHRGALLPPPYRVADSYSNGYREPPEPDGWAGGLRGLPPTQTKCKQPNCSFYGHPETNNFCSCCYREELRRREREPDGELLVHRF
How it was run: as §1

PRPF8 = PRPF8 (UniProt Q6P2Q9)
How it was run: as §1

PSMD7 = molecular target: T3, PSMD7 (UniProt P51665)
T3 sequence (whole entry): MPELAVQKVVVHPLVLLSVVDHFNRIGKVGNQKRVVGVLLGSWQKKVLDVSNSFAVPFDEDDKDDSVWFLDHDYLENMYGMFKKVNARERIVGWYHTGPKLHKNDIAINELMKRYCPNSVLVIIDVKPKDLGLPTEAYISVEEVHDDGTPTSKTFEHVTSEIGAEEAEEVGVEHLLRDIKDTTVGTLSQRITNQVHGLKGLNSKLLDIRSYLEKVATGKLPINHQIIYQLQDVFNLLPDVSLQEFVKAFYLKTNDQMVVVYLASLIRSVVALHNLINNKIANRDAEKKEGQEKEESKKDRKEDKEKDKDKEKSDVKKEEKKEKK
How it was run: as §1

UCHL1 = UCHL1 (UniProt P09936)
Sequence of UCHL1 (P09936 whole entry, looked up): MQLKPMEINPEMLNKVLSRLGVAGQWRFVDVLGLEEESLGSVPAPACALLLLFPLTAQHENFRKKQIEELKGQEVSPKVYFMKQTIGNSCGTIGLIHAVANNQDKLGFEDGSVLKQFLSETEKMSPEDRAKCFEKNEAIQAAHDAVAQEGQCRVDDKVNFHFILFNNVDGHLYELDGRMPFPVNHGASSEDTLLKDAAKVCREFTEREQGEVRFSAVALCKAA
How it was run: as §1

UCHL3 = molecular target: T4, UCHL3 (UniProt P15374)
T4 sequence (whole entry): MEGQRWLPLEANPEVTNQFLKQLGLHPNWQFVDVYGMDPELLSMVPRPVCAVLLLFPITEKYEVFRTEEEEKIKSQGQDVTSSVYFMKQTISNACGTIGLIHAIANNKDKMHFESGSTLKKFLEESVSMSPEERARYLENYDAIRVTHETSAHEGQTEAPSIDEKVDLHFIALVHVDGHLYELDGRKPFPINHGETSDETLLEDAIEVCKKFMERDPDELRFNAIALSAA
How it was run: as §1

UCHL5 = molecular target: T5, UCHL5 (UniProt Q9Y5K5)
T5 sequence (whole entry): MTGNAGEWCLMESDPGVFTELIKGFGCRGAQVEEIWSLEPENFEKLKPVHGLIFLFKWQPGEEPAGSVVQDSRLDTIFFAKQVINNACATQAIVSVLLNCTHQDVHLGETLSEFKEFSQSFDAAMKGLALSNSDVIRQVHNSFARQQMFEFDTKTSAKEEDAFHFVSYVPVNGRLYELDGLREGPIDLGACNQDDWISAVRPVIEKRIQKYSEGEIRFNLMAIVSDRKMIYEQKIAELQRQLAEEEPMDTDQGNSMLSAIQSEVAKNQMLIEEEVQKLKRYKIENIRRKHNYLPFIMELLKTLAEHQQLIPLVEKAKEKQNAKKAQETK
How it was run: as §1

USP10 = USP10 (UniProt Q14694)
Sequence of USP10 (Q14694 whole entry): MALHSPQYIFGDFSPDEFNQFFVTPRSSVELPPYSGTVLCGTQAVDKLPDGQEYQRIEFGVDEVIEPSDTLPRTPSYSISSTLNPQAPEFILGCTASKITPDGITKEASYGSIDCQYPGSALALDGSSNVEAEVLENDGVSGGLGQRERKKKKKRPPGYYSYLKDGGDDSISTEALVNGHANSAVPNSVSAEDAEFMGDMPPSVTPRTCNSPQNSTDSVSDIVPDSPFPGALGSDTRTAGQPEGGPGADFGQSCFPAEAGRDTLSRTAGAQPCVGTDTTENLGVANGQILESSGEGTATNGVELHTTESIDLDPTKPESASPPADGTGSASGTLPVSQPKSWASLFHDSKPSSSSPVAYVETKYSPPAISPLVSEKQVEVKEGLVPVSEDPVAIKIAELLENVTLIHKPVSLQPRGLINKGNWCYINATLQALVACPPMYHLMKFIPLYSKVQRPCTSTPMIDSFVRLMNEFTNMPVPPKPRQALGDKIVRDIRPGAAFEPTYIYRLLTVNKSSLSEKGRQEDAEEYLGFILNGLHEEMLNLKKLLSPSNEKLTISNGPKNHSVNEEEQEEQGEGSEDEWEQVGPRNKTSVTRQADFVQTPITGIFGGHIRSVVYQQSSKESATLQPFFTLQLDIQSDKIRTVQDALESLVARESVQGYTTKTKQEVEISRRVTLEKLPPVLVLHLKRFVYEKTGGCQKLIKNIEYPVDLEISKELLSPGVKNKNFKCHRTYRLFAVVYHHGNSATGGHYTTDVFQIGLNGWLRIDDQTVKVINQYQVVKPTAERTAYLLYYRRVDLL
How it was run: as §1

USP15 = molecular target: T6, USP15 (UniProt Q9Y4E8)
T6 sequence (whole entry): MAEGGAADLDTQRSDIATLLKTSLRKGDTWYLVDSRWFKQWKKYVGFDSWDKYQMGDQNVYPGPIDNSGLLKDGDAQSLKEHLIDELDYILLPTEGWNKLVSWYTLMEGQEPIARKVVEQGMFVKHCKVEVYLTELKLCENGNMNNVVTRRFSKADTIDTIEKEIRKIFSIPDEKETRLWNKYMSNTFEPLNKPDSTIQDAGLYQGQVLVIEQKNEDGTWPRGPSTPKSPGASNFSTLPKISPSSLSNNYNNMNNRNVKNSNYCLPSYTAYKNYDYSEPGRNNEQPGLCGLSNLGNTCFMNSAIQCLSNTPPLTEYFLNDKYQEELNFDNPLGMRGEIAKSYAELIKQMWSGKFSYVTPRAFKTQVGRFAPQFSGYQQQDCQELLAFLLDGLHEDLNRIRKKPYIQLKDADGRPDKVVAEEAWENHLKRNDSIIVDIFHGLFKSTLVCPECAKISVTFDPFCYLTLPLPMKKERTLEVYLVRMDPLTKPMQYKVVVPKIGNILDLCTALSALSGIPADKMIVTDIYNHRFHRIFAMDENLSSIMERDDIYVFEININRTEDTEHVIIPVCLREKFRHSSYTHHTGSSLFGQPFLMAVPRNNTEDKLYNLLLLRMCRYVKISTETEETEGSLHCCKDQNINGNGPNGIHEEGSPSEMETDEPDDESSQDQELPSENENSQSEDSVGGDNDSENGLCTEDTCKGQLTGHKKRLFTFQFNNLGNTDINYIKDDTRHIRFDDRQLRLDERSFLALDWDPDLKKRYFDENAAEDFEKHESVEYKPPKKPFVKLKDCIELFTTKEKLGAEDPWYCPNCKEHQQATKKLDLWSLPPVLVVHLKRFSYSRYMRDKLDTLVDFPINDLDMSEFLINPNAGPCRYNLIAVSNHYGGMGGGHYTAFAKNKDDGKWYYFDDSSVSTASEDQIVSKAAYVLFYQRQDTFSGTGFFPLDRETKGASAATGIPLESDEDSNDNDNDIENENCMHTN
How it was run: as §1

USP16 = USP16 (UniProt Q9Y5T5)
Sequence of USP16 (Q9Y5T5 whole entry, looked up): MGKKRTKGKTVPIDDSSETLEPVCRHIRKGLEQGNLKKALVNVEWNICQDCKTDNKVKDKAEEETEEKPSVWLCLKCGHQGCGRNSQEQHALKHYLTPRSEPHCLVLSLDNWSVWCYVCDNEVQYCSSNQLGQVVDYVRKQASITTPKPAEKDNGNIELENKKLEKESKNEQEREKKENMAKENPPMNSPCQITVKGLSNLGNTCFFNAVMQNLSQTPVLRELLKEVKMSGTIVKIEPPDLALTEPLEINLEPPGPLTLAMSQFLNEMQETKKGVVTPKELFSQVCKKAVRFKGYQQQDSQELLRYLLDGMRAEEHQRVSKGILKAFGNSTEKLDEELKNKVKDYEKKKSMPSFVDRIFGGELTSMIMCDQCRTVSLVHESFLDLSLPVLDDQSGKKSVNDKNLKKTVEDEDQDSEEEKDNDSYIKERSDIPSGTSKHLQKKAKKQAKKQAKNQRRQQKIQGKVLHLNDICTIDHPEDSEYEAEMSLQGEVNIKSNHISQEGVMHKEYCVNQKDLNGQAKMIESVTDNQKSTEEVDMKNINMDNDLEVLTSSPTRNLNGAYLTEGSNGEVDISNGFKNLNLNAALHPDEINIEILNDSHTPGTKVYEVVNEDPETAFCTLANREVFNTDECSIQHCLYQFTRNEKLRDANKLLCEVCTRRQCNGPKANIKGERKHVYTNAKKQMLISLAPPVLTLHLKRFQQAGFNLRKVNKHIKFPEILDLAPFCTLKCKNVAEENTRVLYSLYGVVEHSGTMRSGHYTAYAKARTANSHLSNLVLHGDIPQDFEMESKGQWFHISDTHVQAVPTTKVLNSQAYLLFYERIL
How it was run: as §1

Measured: log2 ratio of Biotin-Ahx-Ub-VS probe labelling

O=C(CCl)NCc1ccc(N2CCOCC2)c(F)c1
inactive: OTUD6B 0.111 | OTUD7B -0.497 | PRPF8 -0.0572 | PSMD7 0.0258 | UCHL3 0.309 | UCHL5 -0.0833 | USP10 -0.131 | USP15 -0.0773 | USP16 -0.0789
active: UCHL1 -1.41
